# Screening results as filed in PubChem.
# Pf growth 96h: P. falciparum growth inhibition at 96 hour, primary screen for plastid delayed-death inhibitors; P. falciparum luciferase reporter growth, 96 h; Potency, µM (series often up to 28.7 µM), inactives show at the highest dose activity change, negative = inhibition, hits mostly inhibitors; actives 6.9% (n = 320,000); AID 504834; also: % is scaled to controls: 0 for no effect and ±100 for the full control effect
#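 Compounds incubated with erythrocytes infected by luciferase-expressing P. falciparum (2% hematocrit, 0.05% parasitemia final) for 96 hours, 37 C in 5% CO2. Growth inhibition scored as decreased luciferase luminescence.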
# Pf growth 48h: inhibits P. falciparum growth in the first generation, 48 h; P. falciparum luciferase growth in erythrocytes, 48 h; actives 5.9% (n = 310,000); Potency, µM (doses to about 28.7 µM), for inactives: at the highest dose activity change, negative = inhibition, usual class: inhibitors; also: % is scaled to controls: 0 for no effect and ±100 for the full control effect
#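 Luminescence readout; reporter = integrated firefly luciferase in P. falciparum. RBC culture at 2% hematocrit, 0.1% parasitemia final, 37 C/5% CO2; decreased signal taken as growth inhibition.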
# Sm TGR block: blocks Schistosoma mansoni thioredoxin glutathione reductase; Q962Y6; purified TGR, DTNB reduction, TNB absorbance 405 nm; Potency, µM (series often up to 114 µM), without a hit: at the highest dose activity change, negative = inhibition, actives largely listed as inhibitors; actives 3% (n = 360,000); also: % is scaled to controls: 0 for no effect and ±100 for the full control effect; nearly all actives have a fitted effect of over 60% in size
#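 TGR 20 nM + NADPH 100 uM (dispensed conc.), cpd preinc 15 min RT; start with NADPH (500 uM addition) then DTNB (15 mM addition). Kinetic TNB absorbance, 405 nm filter. Four-parameter Hill fit across titration.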
# SARS PLpro yeast: SARS-CoV PLP inhibition in yeast | AID 485353 | actives 0.19% (n = 330,000) | S. cerevisiae expressing SARS-CoV PLpro, growth rescue | Potency, µM (highest dose often 32.9 µM), for the others: top-dose activity, positive = growth rescue, actives largely listed as activators; calls by dose curve; also: 0% is about no effect; nearly all actives have a fitted effect of over 55% in size
# * hit, by the source's call; ? = inconclusive; nt = no result shown; [ ] = dose if it differs, or a comment. The list is not random: actives were taken first. Their share in the collection is about 12%. Unless noted, calls follow the shape of the dose curve; as a rule, active = well fitted curve in the direction sought with a large enough effect; inconclusive = small, poorly fitted or top-dose-only effect, or another doubt; inactive = no such curve, though single readings can be large; an effect the other way counts as inactive or inconclusive. Potency is read from the fitted curve at half-maximal effect.
SMILES,Pf growth 96h,Pf growth 48h,Sm TGR block,SARS PLpro yeast
Fc1ccccc1N1CCN(c2nnc(C(F)(F)F)c3nnn(Cc4ccccc4)c23)CC1,nt,nt,0.0%,nt
Cc1ccc(NC(=O)Cc2c(C(=O)O)c(C)cn2C)cc1Cl,nt,nt,-1.9%,nt
NS(=O)(=O)c1ccc(NC(=O)NC2CC(=O)N(c3ccc4c(c3)OCCO4)C2)cc1 (centres undefined),-12.0%,34.7%,1.5%,-5.0%
O=C(Nc1ccc2oc(-c3cccnc3)nc2c1)c1ccc(-c2ccc(Cl)cc2)o1,nt,nt,31.6µM*,nt
CC1CCCCC1NC(=O)c1cccc(NC2=NC3CS(=O)(=O)CC3S2)c1 (centres undefined),-3.9%,-7.7%,2.7%,0.9%
Cc1cccc(-c2nc(Cn3c(=O)cc(-c4ccccc4)c4c(C)nn(C)c43)c(C)o2)c1,nt,nt,4.4%,nt
Cc1ccc2c(CNCCc3ccccc3)c(C(=O)O)n(Cc3ccccc3C)c2c1,nt,nt,-8.0%,nt
Cc1cn([C@H](C(=O)NCCCCCCCCCCC(=O)N2CCN(C(=O)OC(C)(C)C)CC2)[C@@H](C)O)nn1,9.28µM*,10.4µM*,-0.9%,1.6%
CCOc1ccc(NC(=O)Cn2ccn3nc(-c4ccc(OC)c(OC)c4)cc3c2=O)cc1,nt,nt,-7.3%,nt
COc1ccc(-c2[nH]ncc2CN(C)C(C)c2cccs2)c(F)c1 (centres undefined),11.7µM*,-21.4%,-15.7%,-0.6%
CCOC(=O)c1ccc2c(c1)C1C=CCC1C(C(=O)O)N2 (centres undefined),nt,6.0%,7.94µM*,-0.7%
N#Cc1ccc(C(=O)NCC(c2ccco2)N2CCCCC2)cc1 (centres undefined),10.4µM*,nt,2.9%,3.2%
COc1cccc(NC(=O)CN2CC(c3ccccc3)CC2=O)c1 (centres undefined),15.2%,nt,-2.1%,?
Cn1c(Cl)nc2ccccc21,13.5%,5.4%,0.7%,-3.9%
CCc1ccc(-n2c(=O)c3c4c(sc3n(CC(=O)c3ccc(Br)cc3)c2=O)CCC4)cc1,nt,nt,-12.8%,nt
COC(=O)c1cc(NC(=S)NC(=O)c2ccccc2)ccc1N1CCOCC1,0.8%,86.0%,25.1µM*,?
Cc1ccc(S(=O)(=O)N2CCCCC2C(=O)NCc2ccco2)cc1 (centres undefined),5.22µM*,?,20µM*,-0.5%
COC1CC2CCC(C)[C@](O)(O2)C(=O)C(=O)N2CCCCC2C(=O)OC(C(C)CC2CCC(O)C(OC)C2)CC(=O)C(C)/C=C(/C)C(O)C(OC)C(=O)C(C)CC(C)C=CC=C/C=C\1C (some centres undefined),1.9µM*,3.79µM*,nt,nt
O=C1c2ccccc2C(=O)c2c1cccc2N(CCO)CCO,16.5%,26.0%,-8.5%,-6.0%
COC(=O)C1=C(C)NC(C)=C(C(=O)OC(C)C)[C@H]1c1cccc2nonc12,2.56µM*,4.55µM*,nt,nt
Cc1ccc(S(=O)(=O)Nc2ccc(-c3ccc4nncn4n3)cc2)cc1,?,5.2%,1.3%,-1.5%
O=C(c1ccccc1)C(c1ccccc1)c1ccccc1,?,?,7.2%,0.2%
CCC1Sc2ccc(S(=O)(=O)CCC(=O)NCc3ccc(C)o3)cc2NC1=O (centres undefined),-0.3%,?,28.2µM*,-1.3%
O=C1C(Cl)=C(N2CCC(C(=O)O)CC2)C(=O)c2ccccc21,11.7µM*,11.7µM*,-2.0%,-2.6%
Cc1ccccc1NS(=O)(=O)c1ccc2c(c1)NC(=O)CCS2,11.7µM*,-23.3%,-3.7%,3.7%
SMILES,Pf growth 96h,Pf growth 48h,Sm TGR block,SARS PLpro yeast
CCOC(=O)CC1=NN(c2ccccc2)C(=O)C1,36.2%[5.75 µM],-9.8%,nt,3.3%
CCN(CC)CC#CCC(C)(c1ccccc1)c1ccccc1,6.57µM*,11.7µM*,-32.6%,-4.9%
CSCCC(NC(=O)c1cc(C)oc1C)C(=O)O (centres undefined),nt,2.3%,0.0%,5.7%
Cc1c(/C=N/n2cnnc2)c2ccccc2n1CCOc1ccccc1,?,13.1µM*,-9.9%,-0.9%
CC(C)c1nc2sc3c(NCc4ccccc4)ncnc3c2c2c1COC(C)(C)C2,9.28µM*,nt,5.5%,-0.9%
C/C(=N/NS(=O)(=O)c1ccc(CC(C)C)cc1)c1ccncc1,-28.7%,5.3%,-32.7%,-1.5%
COc1ccc(CCNC(=O)c2[nH]c(C)c(C(C)=O)c2C)cc1,nt,-16.9%,0.4%,-0.3%
COCCCn1c(N)c(C(=O)Nc2ccccc2)c2nc3ccccc3nc21,?,?,13.9%,0.8%
COc1ccccc1N1C(=O)C2CC(C)=C(C)CC2C1=O (centres undefined),?,4.1%,10.0%,-0.1%
CCCCn1c(-c2cccc3ccccc23)nc2cc3[nH]c(=O)c(C(C)C)nc3cc21,?,?,-6.0%,-16.2%
Cc1ccc(CSCCNC(=O)c2ccc(C)cc2)cc1,0.0%,13.1µM*,nt,-2.0%
